Experimental findings from the supplement of paper PMC12669032 are described below.

Values without a mark were called inactive.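 How the source made its calls: active = AUC reduced over 20% with Padj below 0.05 in at least 2 of 3 replicates; inactive = otherwise.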

What all share (assay): growth AUC relative to DMSO control (median of replicates) (fraction); higher = more growth (less inhibition), active = hit call of the paper
What all share (conditions): 20 µM; 24 h

In one assay the test system is Akkermansia muciniphila. The method in brief: (§1)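 In round-bottom 96-well plates sealed with pierced gas-permeable seals, gut bacterial monocultures in mGAM were grown anaerobically at 37 °C from OD600 0.05 with 20 µM compound (1% DMSO). OD600 readings were taken hourly for 24 h, and the minimum OD was set to 0. Area under the growth curve was then normalised to the plate median of solvent-only wells, or to row and column medians on the industrial chemical plate. The value given is the median of three biological replicates grown on separate days.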

A further assay relates to Bacteroides caccae. In a few lines: as §1
The next assay concerns Bacteroides clarus. In a few lines:
as §1

Another assay has as its system Bacteroides dorei. In a few lines: as §1
The subject of the next assay is Bacteroides stercoris. In a few lines: as §1
For assay [1], the system named is Bacteroides thetaiotaomicron. The method in brief:
as §1

The subject of the next assay is Bacteroides uniformis. The method in brief: as §1
In assay [2] the test system is Bifidobacterium longum subsp. longum. In a few lines:
as §1

For the next assay, the system named is Clostridium difficile. The method in brief: as §1
The test system of the next assay is Collinsella aerofaciens. The method in brief:
as §1

For `Fc1ccc(Oc2ccnc3cc(Cl)cc(Cl)c23)cc1`, the “growth AUC” value is 0.94 in the assay with Akkermansia muciniphila; 0.899 in the assay on Bacteroides caccae; 0.918 in the assay on Bacteroides clarus; 1.05 in the assay with Bacteroides dorei; 0.806 in the assay with Bacteroides stercoris; 0.887 in assay [1]. Moreover, the “growth AUC” value in the assay with Bacteroides uniformis is 0.875; in assay [2], 0.905; in the assay with Clostridium difficile it was 1.08; with Collinsella aerofaciens, 0.967.
In the case of `CCOP(=O)(OCC)OP(=O)(OCC)OCC`, the “growth AUC” value in the assay on Akkermansia muciniphila is 1.07; in the assay with Bacteroides caccae, 0.988; in the assay on Bacteroides clarus, 1; in the assay on Bacteroides dorei, 0.956; in the assay with Bacteroides stercoris, 0.932; in assay [1] it was 1.03. The “growth AUC” value in the assay on Bacteroides uniformis was 0.992; in assay [2], 1.02; with Clostridium difficile, 1.03; with Collinsella aerofaciens, 0.966.
For the compound `C[N+]1(C)CCCCC1.[Cl-]`, the “growth AUC” value with Akkermansia muciniphila was 0.993; with Bacteroides caccae, 1.02; in the assay on Bacteroides clarus, 1.03; with Bacteroides dorei, 1.02; in the assay on Bacteroides stercoris, 1.02; in assay [1], 1.03. In addition, the “growth AUC” value was 1.05 with Bacteroides uniformis, 1.01 in assay [2], 1.01 in the assay on Clostridium difficile and 1.02 in the assay on Collinsella aerofaciens.
Consider `CCS(=O)(=O)c1nc2ccccn2c1S(=O)(=O)NC(=O)Nc1nc(OC)cc(OC)n1`, for which the “growth AUC” value was 1.1 in the assay on Akkermansia muciniphila; 1.02 in the assay with Bacteroides caccae; 1.02 with Bacteroides clarus; 0.993 in the assay with Bacteroides dorei; 1 in the assay on Bacteroides stercoris; 0.995 in [1]. Also, the “growth AUC” value in the assay with Bacteroides uniformis was 0.989; in assay [2], 0.928; with Clostridium difficile, 1.01; with Collinsella aerofaciens, 0.983.
Take `COS(=O)(=O)[O-].Cn1c(-c2ccccc2)cc(-c2ccccc2)[n+]1C`: the “growth AUC” value in the assay with Akkermansia muciniphila was 0.936; with Bacteroides caccae, 0.994; in the assay on Bacteroides clarus it was 0.966; with Bacteroides dorei it was 0.976; in the assay on Bacteroides stercoris it was 0.979; in assay [1], 0.938. In addition, the “growth AUC” value is 1.01 in the assay with Bacteroides uniformis, 0.925 in assay [2], 1.04 in the assay with Clostridium difficile and 0.989 in the assay with Collinsella aerofaciens.
On to `Oc1cc(Cl)cc(Cl)c1`, for which the “growth AUC” value was 1.04 in the assay with Akkermansia muciniphila; 1.01 in the assay with Bacteroides caccae; 1 with Bacteroides clarus; 0.996 in the assay with Bacteroides dorei; 1.08 in the assay with Bacteroides stercoris; 0.917 in assay [1]. Besides, the “growth AUC” value in the assay on Bacteroides uniformis was 1.01; in [2], 0.998; in the assay with Clostridium difficile, 1; with Collinsella aerofaciens it was 1.01.
For `CCCOCC(=Nc1ccc(Cl)cc1C(F)(F)F)n1ccnc1`, the “growth AUC” value is 1.03 with Akkermansia muciniphila; 0.955 with Bacteroides caccae; 0.919 in the assay on Bacteroides clarus; 0.982 with Bacteroides dorei; 1.16 in the assay with Bacteroides stercoris; 0.934 in assay [1]. The “growth AUC” value with Bacteroides uniformis is 0.913; in [2] it was 1.03; in the assay on Clostridium difficile, 0.922; with Collinsella aerofaciens, 0.941.
For the compound `CCC(C)[C@H]1O[C@]2(C=C[C@@H]1C)C[C@@H]1C[C@@H](C/C=C(\C)[C@@H](O[C@H]3C[C@H](OC)[C@@H](O[C@H]4C[C@H](OC)[C@@H](O)[C@H](C)O4)[C@H](C)O3)[C@@H](C)/C=C/C=C3\CO[C@@H]4[C@H](O)C(C)=C[C@@H](C(=O)O1)[C@]34O)O2.CO[C@H]1C[C@H](O[C@H]2[C@H](C)O[C@@H](O[C@@H]3/C(C)=C/C[C@@H]4C[C@@H](C[C@]5(C=C[C@H](C)[C@@H](C(C)C)O5)O4)OC(=O)[C@@H]4C=C(C)[C@@H](O)[C@H]5OC/C(=C\C=C\[C@@H]3C)[C@]54O)C[C@@H]2OC)O[C@@H](C)[C@@H]1O` (stereo not given in full), the “growth AUC” value with Akkermansia muciniphila was 1.22; in the assay on Bacteroides caccae, 0.965; in the assay with Bacteroides clarus, 1.07; in the assay with Bacteroides dorei it was 0.965; in the assay on Bacteroides stercoris it was 0.915; in assay [1] it was 1.01. In addition, the “growth AUC” value was 1.01 in the assay with Bacteroides uniformis, 0.919 in assay [2], 0.952 in the assay on Clostridium difficile and 0.996 in the assay with Collinsella aerofaciens.
As for `O=[N+]([O-])c1cc(C(F)(F)F)c(Cl)c([N+](=O)[O-])c1Nc1ncc(C(F)(F)F)cc1Cl`, the “growth AUC” value was 1.01 in the assay on Akkermansia muciniphila; 0.55 (active) with Bacteroides caccae; 0.322 (active) with Bacteroides clarus; 0.672 (active) in the assay with Bacteroides dorei; 0.00814 (active) in the assay with Bacteroides stercoris; 0.0138 (active) in assay [1]. Besides, the “growth AUC” value in the assay with Bacteroides uniformis is 0.0147 (active); in assay [2], 0.705 (active); with Clostridium difficile, 0.914; with Collinsella aerofaciens, 0.886.
As for `CCOC1Oc2ccc(OS(C)(=O)=O)cc2C1(C)C` (stereo not given), the “growth AUC” value is 1.03 with Akkermansia muciniphila; 0.907 in the assay with Bacteroides caccae; 0.978 in the assay with Bacteroides clarus; 0.889 in the assay with Bacteroides dorei; 0.897 in the assay with Bacteroides stercoris; 0.987 in assay [1]. Also, the “growth AUC” value is 0.993 in the assay with Bacteroides uniformis, 1.01 in [2], 0.99 in the assay on Clostridium difficile and 0.916 in the assay with Collinsella aerofaciens.
Turning to `CC(C)N1C(=O)c2ccccc2NS1(=O)=O`, the “growth AUC” value is 1.21 in the assay on Akkermansia muciniphila; 0.999 in the assay with Bacteroides caccae; 0.999 in the assay on Bacteroides clarus; 0.946 in the assay with Bacteroides dorei; 1 with Bacteroides stercoris; 1.01 in [1]. For the same compound, the “growth AUC” value in the assay on Bacteroides uniformis is 0.977; in [2] it was 1.06; in the assay with Clostridium difficile it was 0.98; in the assay with Collinsella aerofaciens, 0.967.
Consider `Nc1nc(N)nc(N)n1`, for which the “growth AUC” value with Akkermansia muciniphila is 0.956; with Bacteroides caccae, 1.02; with Bacteroides clarus, 0.881; in the assay with Bacteroides dorei, 1.03; with Bacteroides stercoris it was 0.792 (active); in assay [1], 0.968. The “growth AUC” value in the assay with Bacteroides uniformis is 0.972; in [2], 1.15; in the assay on Clostridium difficile, 0.989; in the assay with Collinsella aerofaciens, 1.03.
As for `CNC(=O)Oc1cccc2ccccc12`, the “growth AUC” value is 1.08 with Akkermansia muciniphila; 0.993 in the assay on Bacteroides caccae; 1.01 in the assay on Bacteroides clarus; 0.991 with Bacteroides dorei; 1.02 with Bacteroides stercoris; 0.998 in assay [1]. Further, the “growth AUC” value with Bacteroides uniformis was 1.03; in assay [2] it was 1.03; in the assay on Clostridium difficile, 1.01; with Collinsella aerofaciens it was 0.987.
